Screens from PubChem.
This is a sample that favours compounds with a hit; in the whole collection about 2.2% have one here.
IEC-6 tox = IEC-6 cytotoxicity, counter-screen for KLF5 inhibitors. luminescence viability. inhibition, % at 5 µM. 290,000 compounds, 0.78% hits;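 note: 0% = plate median of test compound wells and 100% = cytotoxic reference compound wells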
KLF5 inhibitor = suppresses KLF5 promoter-driven expression | inhibition, % at 5 µM | DLD-1 KLF5 promoter-luciferase reporter, luminescence | 290,000 compounds, 0.23% hits;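 active = inhibition above a per-plate limit of that plate's mean compound inhibition plus 3 SD, cut at about 60% in these data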;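 note: 0% = DMSO wells and 100% = LY294002 at 200 µM; higher means less KLF5 promoter-driven luciferase light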
aSyn 5UTR inh = 5' untranslated region of α-synuclein, MLPCN primary screen; alpha-synuclein 5'UTR reporter, inhibitor activity; inhibition, % (tested at 7.5 µM); 300,000 compounds, 0.82% hits; in the data active = inhibition above about 60%; inconclusive = no clear call, values can overlap the other calls;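 note: H4 neuroglioblastoma cells stably carrying SNCA 5'UTR luciferase fusion; 0% = DMSO wells and 100% = positive control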
APP transl inh = APP translation inhibition. inhibition, % at 2 µM. SH-SY5Y APP 5'UTR-luciferase reporter, luminescence. AID 1285. 190,000 compounds, 0.82% hits;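 active = inhibition above a set limit, derived from the sample mean plus 3 SD, cut at about 45% in these data; inconclusive = one replicate passes the limit while the other fails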
BaF3 parental = counter-screen for JAK2V617F inhibitors: parental Ba/F3 viability inhibitors; 220,000 compounds, 1.1% hits; CellTiter-Glo ATP luminescence; inhibition, % at 5.6 µM;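 active = inhibition above a per-campaign cutoff, the mean inhibition of all tested compounds plus 3 SD, cut at about 27% in these data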;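 note: 0% = DMSO wells and 100% = JAK Inhibitor I control wells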
Ba/F3 V617F tox = loss of viability in JAK2V617F-driven Ba/F3 cells; Ba/F3 EpoR-JAK2V617F viability, ATP luminescence; inhibition, % at 5.6 µM; 220,000 compounds, 1.1% hits;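 active = inhibition above the campaign mean plus 3 SD over all tested compounds, cut at about 24% in these data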;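 note: cytokine-independent growth of Ba/F3 cells driven by EpoR plus mutant JAK2; 0% = DMSO-treated cells and 100% = JAK inhibitor I control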
IEC-6 cytotox cf = IEC-6 cytotoxicity, confirmation assay | shares compounds with IEC-6 tox | IEC-6 rat intestinal epithelial viability, luminescence | inhibition, % at 5 µM | 1,900 compounds, 63% hits;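 note: 0% = vehicle and 100% = reference cytotoxic drug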
An asterisk follows results filed as active; ? = inconclusive; / = not tested or not shown. Cut-off read from the data, not from the text of the source, unless noted: active = inhibition above about 22%; inactive = the rest.

SMILES | IEC-6 tox | KLF5 inhibitor | aSyn 5UTR inh | APP transl inh | BaF3 parental | Ba/F3 V617F tox | IEC-6 cytotox cf
CCCCc1ccc(-c2ccc(Br)cc2O)nc1 | -2 | -37 | -6 | -29 | 3 | 3 | /
COc1cc(C(=O)NCC(=O)N2CCN(S(=O)(=O)c3cc(C)ccc3C)CC2)cc(OC)c1OC | 30* | 14 | -75 | / | / | / | 17
CNc1nc2cc([N+](=O)[O-])c([N+](=O)[O-])cc2nc1NC | 40* | -32 | 9 | -18 | 69* | 75* | 34*
COc1ccc(NS(=O)(=O)c2ccc3oc(SCc4ccc(F)cc4)nc3c2)cc1 | -3 | -10 | -2 | -6 | 9 | 2 | /
O=S(=O)(CCc1ccncc1)Cc1ccc2c3c(cccc13)CC2 | 1 | 0 | 10 | / | 1 | -2 | /
COc1cc2ncnc(NCc3ccccc3Cl)c2cc1OC | 22* | 4 | 6 | 11 | 5 | 3 | 36*
O=C(NNc1cc(N2CCOCC2)nc(N2CCOCC2)n1)c1ccc(Cl)c(Cl)c1 | -4 | -27 | -4 | 8 | 5 | -2 | /
COc1ccc(C2CC(c3cccc(C)c3)n3nc(N)nc3N2)cc1 (configuration not stated) | 4 | -3 | 11 | -3 | 3 | 0 | /
CCN(c1ccccc1)S(=O)(=O)c1ccc(Oc2ccc(-n3ccnc3)cc2)nc1 | 30* | -7 | 103* | 2 | 20 | 11 | 29*
C/C(=N\Nc1nc(C)cc(-c2ccccc2)n1)c1ccccc1 | 26* | -29 | -102 | / | / | / | 8
CCc1nnc(NC(=O)c2nc(S(=O)(=O)Cc3cccc(C)c3)ncc2Cl)s1 | 41* | 15 | -114 | / | / | / | 6
Cc1onc(NC(=O)CSCC(=O)O)c1Br | -4 | -16 | 7 | / | -3 | -2 | /
COc1ccc(Nc2nc(N)c(C(=O)c3ccc(OC)cc3)s2)cc1 | 66* | 41 | 18 | / | / | / | 50*
CCOC(=O)CCn1cnc2ccc([N+](=O)[O-])cc2c1=O | 1 | 1 | 12 | -8 | 6 | 2 | /
Cc1ccn2c(NC3CCCC3)c(-c3ccccn3)nc2c1 | 2 | -48 | -47 | 1 | 7 | 3 | /
COC(=O)c1ccccc1NC1=C/C(=N\S(=O)(=O)c2ccc(C(=O)O)cc2)c2ccccc2C1=O | 28* | -6 | 3 | / | / | / | 13
CCCSc1nnc(Sc2nnnn2-c2ccccc2)s1 | 42* | -40 | 13 | 94* | 95* | 82* | 26*
COc1ccc(C(=O)Nc2sc3c(c2C#N)CCN(C(C)=O)C3)cc1 | 4 | -14 | -72 | -8 | 10 | 4 | /
CCCCCCCCNc1ncnc2ccccc12 | 27* | -3 | -17 | 20 | 63* | 70* | 13
C/C(=N\NC(=O)c1cc(C2CC2)nc2ccccc12)c1ccc(C)s1 | 4 | -20 | 18 | 3 | 3 | -4 | /
Cn1c(SCC(=O)NCCN2C(=O)CSC2=O)nnc1-c1ccccc1 | 2 | -13 | -9 | -6 | 4 | -1 | /
COc1ccc(NC(=O)/C(Cl)=C(/Cl)S(=O)Cc2ccc(Cl)cc2)cn1 (configuration not stated) | 42* | 28 | / | 96* | 86* | 100* | 56*
CC1=NN(c2nc3ccccc3[nH]2)C(=O)/C1=C/N(C)C | 40* | -2 | / | -28 | 53* | 58* | 68*
CC1(C)CC(N2CCCCC2)=CC(=[N+]2CCCCC2)C1 | 23* | -14 | 0 | 8 | 68* | 84* | 25*
O=C(CSc1nc2ccccc2c(=O)n1Cc1ccccc1)Nc1ccc(Br)cc1C(=O)O | 34* | 8 | 7 | / | / | / | 20
SMILES | IEC-6 tox | KLF5 inhibitor | aSyn 5UTR inh | APP transl inh | BaF3 parental | Ba/F3 V617F tox | IEC-6 cytotox cf
CCC1CCCCN1S(=O)(=O)c1ccc(NC(=O)c2nc(S(C)(=O)=O)ncc2Cl)cc1 (configuration not stated) | 94* | 8 | 51 | / | / | / | 22
COc1ccccc1NC(=S)N(Cc1ccco1)Cc1cc2ccc(C)c(C)c2[nH]c1=O | 78* | 45 | 34 | / | 81* | 71* | 54*
O=C(Nc1nc(-c2ccncc2)cs1)c1ccco1 | -2 | -37 | -86 | -8 | 7 | -2 | /
Cc1occc1C(=O)N/N=C/c1ccc(OCc2ccccc2)cc1 | -10 | -107 | -138 | / | 0 | 0 | /
O=S(=O)(c1cnc(Cl)c(Cl)c1)N1CCCc2ccccc21 | 6 | 5 | -34 | -12 | 3 | 4 | /
CCOC(=O)Cn1nc(C)c2ccccc2c1=O | 2 | 12 | 1 | -10 | 1 | -2 | /
CCOc1cc(C(=O)NC(C)C2CCCO2)cc(OCC)c1OCC (configuration not stated) | -6 | -2 | -5 | -3 | 1 | 1 | /
O=C(Nc1cccc(NC(=O)c2ccc([N+](=O)[O-])o2)c1)c1ccco1 | 99* | -9 | -66 | / | / | / | 35*
Cc1cccc(CS(=O)(=O)c2ncc(Cl)c(C(=O)Nc3nnc(C(C)C)s3)n2)c1 | 60* | 25 | -98 | / | / | / | 14
Cc1ccc(N=CC=C2OC(C)(C)C(C)(C)O2)c(C)c1 | 4 | -6 | -20 | 3 | 10 | 3 | /
CCOc1ccc(C2=Nn3c(nnc3-c3ccco3)SC2)cc1 | 8 | -61 | 23 | 9 | 0 | -1 | /
CC1=Nc2cc(C(=O)NCC3CCCO3)ccc2Sc2ccc(C)cc21 (configuration not stated) | 79* | 61 | 44 | / | / | / | 53*
CCn1ncc(C2=NOC(C(=O)NCc3ccc(OC)cc3)C2)c1C (configuration not stated) | 22* | -3 | 13 | -5 | 1 | -2 | 10
Nc1c(Cl)ncnc1N/N=C/c1cccnc1 | 1 | -19 | -40 | / | 19 | 4 | /
Cc1ccc(CNC(=O)/C(C#N)=C\c2ccc(N(C)C)cc2)cc1 | -3 | -24 | -16 | 8 | 0 | -1 | /
COC(=O)c1c(NC(=O)c2ccc([N+](=O)[O-])o2)sc2c1CCN(C(C)C)C2 | 96* | 0 | 105* | / | / | / | 60*
O=C1CC(NCc2ccncc2)C(=O)N1c1ccc(Cl)cc1 (configuration not stated) | -2 | -38 | 2 | 7 | -2 | -2 | /
C[C@@H]1C(=O)O[C@@H]2[C@H](O)C34[C@H]5C[C@@H](C(C)(C)C)C36[C@H](OC(=O)[C@@H]6O)OC4(C(=O)O5)[C@@]12O (some centres not stated) | -1 | -18 | 15 | 13 | 5 | 0 | /
CC1=CC(=O)c2ccccc2C1=O | 5 | 1 | 10 | -22 | 5 | 4 | /
Cn1c(=O)[nH]c(=O)c2c1nc([N+](=O)[O-])n2Cc1ccccc1 | 38* | -3 | -42 | / | 77* | 95* | 10
CSc1nnc(NC(=O)c2nc(S(=O)(=O)Cc3cccc(C)c3)ncc2Cl)s1 | 45* | 24 | -10 | / | / | / | 19
N#CC1=C(N)Oc2cc(N)ccc2C1c1cc(Br)cs1 (configuration not stated) | 24* | 1 | -75 | / | / | / | 10
O=C(CC1Sc2ccccc2NC1=O)OCc1cc(=O)oc2cc(O)ccc12 (configuration not stated) | 0 | -13 | -42 | -6 | 3 | 0 | /
Cc1ccc(-c2ocnc2C(=O)Nc2ccccc2NC(=O)c2ccccn2)cc1 | 27* | -20 | 41 | / | / | / | 20
C=CCOC(=O)C1=C(C)NC(SCC(=O)Nc2ccc(C)c(Cl)c2)=C(C#N)C1c1ccco1 (configuration not stated) | -2 | -22 | 3 | -7 | -1 | -2 | /
Cc1ccc(NC(=O)Cn2c(=O)cnc3ccccc32)cc1S(=O)(=O)N(C)C | 25* | 5 | 21 | -3 | 4 | 5 | 3
